From PubChem BioAssay AID641 (Vanderbilt High Throughput Screening Facility, 2007) come the findings set out here.

The structures appear in SMILES notation. The whole screen tested about 58,000 compounds, of which about 3,400 (5.9%) were called active. The sample holds actives, similar compounds and a random draw of the others, so the mix is not that of the screen. A number with no mark means an inactive call.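 Rule for the calls: active = luminescence count or its row- and column-corrected plate score outside the 99.7% band of the plate's sample wells, on either side; inactive = the rest.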

The target of the assay is D(1A) dopamine receptor (Homo sapiens) (UniProt P21728). In words: D1 CRE-luciferase signal change, two-sided – cell-based, HEK293 D1, dopamine EC30, D1 allosteric modulator project, primary screen (AID 641). The settings on record: dopamine EC30 potentiation, at 10 µM, actives deviate in either direction.
Sequence of D(1A) dopamine receptor (Homo sapiens) (P21728 whole entry, looked up): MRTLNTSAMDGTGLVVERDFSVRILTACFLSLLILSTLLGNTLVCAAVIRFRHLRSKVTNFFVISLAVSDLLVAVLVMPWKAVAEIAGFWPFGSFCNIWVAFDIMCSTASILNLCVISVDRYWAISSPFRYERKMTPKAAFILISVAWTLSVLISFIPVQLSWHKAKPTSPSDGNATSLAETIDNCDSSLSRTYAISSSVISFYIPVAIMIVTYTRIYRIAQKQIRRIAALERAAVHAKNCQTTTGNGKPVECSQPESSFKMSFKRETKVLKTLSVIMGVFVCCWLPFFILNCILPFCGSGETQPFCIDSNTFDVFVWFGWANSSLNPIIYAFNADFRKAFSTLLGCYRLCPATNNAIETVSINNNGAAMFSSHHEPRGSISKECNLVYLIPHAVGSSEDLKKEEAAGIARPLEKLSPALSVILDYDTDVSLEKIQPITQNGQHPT
As to `O=C(NCc1ccccn1)c1ccc2nc(-c3ccco3)c(-c3ccco3)nc2c1`, the B-score is 7.64 (active).
Consider `CSc1nnc(CNC(=O)c2ccccc2)n1-c1ccc(F)cc1`, for which the B-score is -0.759.
For `Cn1c(C(=O)NCCCN2CCCCC2)cc2sccc21` the value was -0.452; for `COc1cc(-c2nn3c(-c4cccc(C)c4)nnc3s2)cc(OC)c1OC`, 5.22 (active).
Under `COc1ccc(CCNS(=O)(=O)c2ccc(F)cc2)cc1OC` stands 3.09; under `Cc1nc2ccccc2c2oc(C(=O)NCC3CCCO3)cc12` (stereo unspecified), 1.81.
For `COCCn1nnnc1CN1CCC(NC(=O)Nc2cccc(OC)c2)CC1` the value was -0.857; for `CCC(C)NC(=O)N[C@@H](CCSC)C(=O)O` (stereo partly specified), -0.322; for `CCC/C(O)=C1\C(=O)CC(C)(C)CC1=Nc1ccccc1OC`, 0.24.
On to `COc1ccccc1NC(=O)C1=C(C)NC2=C(C(=O)CCC2)C1c1ccc(C)o1` (stereo unspecified), for which the B-score was 0.26.
Take `COc1cc(OC)c(NC(=O)c2ccc(Br)o2)cc1Cl`: the B-score is -0.284.
For `Cc1ccc(-c2nn(-c3ccccc3)cc2CN(Cc2ccccc2)C(=O)CCC(=O)O)o1`, the B-score is 13.6 (active).
For `Oc1c(C(c2cccs2)N2CCN(c3ccc(F)cc3)CC2)sc2ncnn12` (stereo unspecified) the value was -1.14; for `COc1ccc(CCNC(=O)CCn2c(=O)oc3ccccc32)cc1OC`, 6.86 (active).
With `COc1ccc(-c2nn(-c3ccccc3)cc2C(=O)Nc2nc(CC(C)=O)ns2)cc1`, the B-score was 0.451.
Regarding `COc1ccc(C2SCCN2S(=O)(=O)c2ccccc2)cc1OC` (stereo unspecified), the B-score was 0.2.
Under `OC(COc1cccc(OCC(O)CN2CCCC2)c1)CN1CCCC1` (stereo unspecified) stands -0.368; under `COc1ccc(C(=O)c2oc3ccc(Br)cc3c2NC(C)=O)cc1`, -0.206; under `CCCCSc1nc2c(c(=O)n1CC)SC(C)C2` (stereo unspecified), 9.06 (active).
For `O=C1CCCC2=C1C(c1cccs1)n1nc(SCc3ccccc3)nc1N2` (stereo unspecified) the value was 0.252; for `Cc1ccnc(N2CCCC(C(=O)Nc3cc(F)ccc3C)C2)n1` (stereo unspecified), -0.197.
As to `CCn1c(=N)c(C(=O)NCCCOC)cc2c(=O)n3cccc(C)c3nc21`, the B-score is -0.055.
In the case of `O=C(CN1CCN(c2nc(-c3ccccc3)cs2)CC1)NCc1ccc2c(c1)OCO2`, the B-score was -0.0459.
On to `Cn1c(Cc2csc(N)n2)nnc1SC/C=C/c1ccccc1`, for which the B-score is 0.477.
With `Cc1ccc(S(=O)(=O)N2CC(=O)Nc3ccccc32)cc1C`, the B-score is 0.0538.
On to `CCCCn1c(SCC(=O)NCC2CCCO2)nc2ccc(N3CCOCC3)cc2c1=O` (stereo unspecified), for which the B-score is 0.249.
Under `COc1ccc(S(=O)(=O)N2CCN(c3ncnc4c(-c5ccccc5)nsc34)CC2)cc1` stands -0.0486.
Under `C=CCNC(=O)C1CC=CCC1C(=O)O` (stereo unspecified) stands 0.00169.
Under `CCN(CC)CCN1C(=O)C(=O)/C(=C(/O)c2ccc(OC)c(OC)c2)C1c1ccccn1` (stereo unspecified) stands -0.322.
Take `COc1ccc(C(=O)Nc2nncs2)c(OC)c1`: the B-score was -0.602.
For `CCOc1ccc(C(=O)Nc2cc(OC)ccc2OC)cc1` the value was 0.0877; for `CCCOC(=O)c1[nH]c2c(c1C)C(=O)CC(c1cc(OC)c(OC)c(OC)c1)C2` (stereo unspecified), -3.89 (active); for `Cc1noc(NS(=O)(=O)c2ccc(N3CC(O)=C(c4ccccc4)C3=N)cc2)c1C`, 0.215.
Under `COC(=O)C(C)Sc1ccc2nnc(-c3cccc(F)c3)n2n1` (stereo unspecified) stands 0.378; under `CCCc1[nH]nc2c1C(c1ccc(OC)c(Cn3nc(C)c(Br)c3C)c1)C(C#N)=C(N)O2` (stereo unspecified), 0.961.
Take `N#Cc1nc(COc2ccc(Cl)cc2)oc1N1CCCC1`: the B-score was 2.09.
With `COc1ccc(Br)cc1S(=O)(=O)N1CCN=C1C`, the B-score was -0.0562.
Take `Cc1cc(C(=O)COC(=O)c2cccs2)c(C)n1-c1c(C)n(C)n(-c2ccccc2)c1=O`: the B-score is -1.48.
Under `CCCn1c(=NC(C)=O)c(C(=O)OCC)cc2c(=O)n3ccccc3nc21` stands 4.16 (active).
For `Cc1ccc2c(c1)N(CC(=O)N1CCCc3ccccc31)C(=O)C(C)O2` (stereo unspecified) the value was 1.2; for `O=C(C1CC1)N1CCN=C1SCc1ccc(Cl)cc1`, 0.0469.
Under `CCC(=O)NC(=Nc1nc2ccccc2s1)NC(=O)CC` stands 11.5 (active).
For `CCOC(=O)Cc1c(C)nc2c(C#N)c(C)nn2c1C`, the B-score was -0.671.
For `O=c1cc(CSc2ccccn2)nc(N2CCN(c3ccccc3)CC2)[nH]1` the value was 0.00444.
For the molecule `CCOc1cc(C(=S)N2CCOCC2)ccc1O`, the B-score was 0.0105.
Under `O=C(CN1CCN(CC(=O)Nc2ccc3c(c2)OCO3)CC1)Nc1ccc(F)cc1` stands -0.0409; under `Cc1cc(C)n(-c2ccc(Cl)c(C(=O)O)n2)n1`, -0.569; under `CCCCc1c(O)nc2n(c1=O)CCS2`, 3.41 (active).
For `Cc1ccc(C2c3c(oc4ccc(C)cc4c3=O)C(=O)N2CCCN2CCOCC2)cc1` (stereo unspecified) the value was 1.68; for `CCN1C(=O)CS/C1=N\c1nccs1`, 0.211.
For `COC(=O)c1cc(OC)c(OC)cc1NC(=O)C1CCCO1` (stereo unspecified) the value was 3.46; for `CCN(Cc1nc2ccccc2c(=O)[nH]1)Cc1cc(=O)oc2cc(C)c(C)cc12`, -2.91 (active).
Turning to `CC(=O)Oc1ccc(C)cc1N1C(=O)c2ccc(C(=O)O)cc2C1=O`, the B-score is -0.324.
Regarding `CCc1nc(Nc2ccc3nccnc3c2)c2oc3ccccc3c2n1`, the B-score is -1.78.
Under `Cc1ccc(-c2csc3nnc(SCC(=O)NCc4ccco4)n23)cc1` stands 1.29.
Under `N#CCCN1CCN(S(=O)(=O)c2ccc(S(=O)(=O)NC3CCCCC3)cc2)CC1` stands 3.08 (active).
Take `Cc1ccc(C(c2sc3nc(C)nn3c2O)N2CCN(c3ccccc3)CC2)cc1` (stereo unspecified): the B-score was -3.44 (active).
For `CC(=O)Nc1ccc(S(=O)(=O)N2CCC(N(C)CCC(C)C)CC2)cc1` the value was -0.0927.
Under `CCCc1nc(SCC(=O)Nc2ccccc2OC)c2c(=O)n(C)c(=O)n(C)c2n1` stands 1.18; under `COc1ccc(OC)c2[nH]c(=O)c(CCNC(=O)C(C)(C)C)cc12`, -0.197; under `C=C(C)COc1ccc(-c2n[nH]c(C)c2-c2ccccc2)c(O)c1`, 0.197.
As to `CC1OC2C(OC1C)N(S(C)(=O)=O)CCN2S(C)(=O)=O` (stereo unspecified), the B-score is -0.145.
Under `Cc1sc2c(c1C)c(=O)n(-c1ccccc1)c1nncn21` stands 0.694; under `O=C(Nc1ccc2c(c1)OCCO2)C1CCCN(c2ncccn2)C1` (stereo unspecified), -3.93 (active).
For `Nc1nc2n(n1)C(c1ccco1)CC(c1ccc(Cl)c(Cl)c1)N2` (stereo unspecified), the B-score is 0.226.
Under `COc1cc(-c2nc(-c3ccncc3)no2)cc(OC)c1OC` stands 0.324; under `CC(=O)Nc1ccc(N2CCOCC2)c(C(=O)Nc2cccc(C)c2)c1`, -0.395; under `Cc1onc(-c2ccccc2)c1C(=O)Nc1ccccc1C#N`, -4.73 (active).
Under `NC(=O)c1ccccc1NC(=O)c1ccccc1F` stands -0.754.
For `CC(C)(C)Oc1ncc(Br)c(OC(C)(C)C)n1` the value was 0.0357; for `c1ccc(CCC2=NCCn3cccc32)cc1`, -0.434.
On to `FC(F)(F)c1cc(-c2ccco2)nc(N2CCOCC2)n1`, for which the B-score was 17 (active).
For `COc1ccccc1-c1nnc(SCC(=O)Nc2ccccc2)o1` the value was -1.39; for `Cc1nc2sc(C(c3ccco3)N3CCOCC3)c(O)n2n1` (stereo unspecified), 0.108; for `COc1ccc(NC(=O)CN(C)S(=O)(=O)c2ccccc2)cc1OC`, -0.205.
For `N#Cc1c2c(c(N3CCN(CCO)CC3)n3c1nc1ccccc13)CCCC2` the value was 4.34 (active).
Take `COc1ccc(-c2nnco2)cc1OC`: the B-score is 9.98 (active).
For the molecule `O=C1Nc2c(Br)cc(Br)cc2C1(O)N1CCOCC1` (stereo unspecified), the B-score is 0.955.
Under `O=C(C1CCN(S(=O)(=O)c2cccs2)CC1)N1CCCCCC1` stands -0.0225.
Under `CC1(C)CC(=O)C=C(NCc2ccncc2)C1` stands 0.0608; under `CC1=C2C(=O)OC(c3ccoc3)C2(C)CCC1` (stereo unspecified), -0.874.
Regarding `O=S(=O)(NCCNS(=O)(=O)c1ccccc1)c1ccccc1`, the B-score is 0.231.
As for `Cc1nc2cc(-c3ccc(F)cc3)nn2c(N2CCOCC2)c1C`, the B-score is 3.86.
For `CCOc1cc(-c2nc3cc(C)ccn3c2NCC2CCCO2)ccc1O` (stereo unspecified) the value was -0.604; for `COCCn1c(-c2ccc(OC)c(OC)c2)nc2ccccc21`, 1.2; for `CCCn1c(=O)c2[nH]c(C3CCCC3)nc2n(CCC)c1=O`, 20 (active).
For `O=C(Cn1cnc2c(cnn2-c2ccc(F)cc2)c1=O)NCCc1ccccc1` the value was -0.343.
Under `Cc1cccc(NC(=O)COc2ccc(Br)cc2C)n1` stands 0.787; under `CCSc1nc2c(c(=O)[nH]1)C(c1cccnc1)C(C(=O)OC(C)C)=C(C)N2` (stereo unspecified), 0.843.
As to `CNC(=O)C1CC(=O)N(Cc2ccc3c(c2)OCO3)C(=Nc2ccc(F)cc2)S1` (stereo unspecified), the B-score was -4.24 (active).
For the molecule `O=C(NCc1ccco1)c1cnn2c(C(F)(F)F)cc(-c3ccco3)nc12`, the B-score is 4.37 (active).
For `O=C(O)[C@@H]1CCCN1c1ncnc2sc3c(c12)CCC3` the value was -0.0144; for `Cc1ccc(S(=O)(=O)C2(S(=O)(=O)c3ccc(C)cc3)CCCC2)cc1`, 0.0184; for `COc1ccc(C2CC(c3ccc(Cl)cc3Cl)Nc3nc(N)nn32)cc1OC` (stereo unspecified), -0.179.
For `CC1(C)CC(=O)C=C(NCCCNC2CCCCC2)C1` the value was -0.045; for `COC(=O)Cc1cc(=O)n(-c2nc3ccccc3s2)[nH]1`, 0.0542.
Turning to `Cc1cc(C)nc(SCc2ccccc2C#N)n1`, the B-score was 1.42.
For `CC(C)(C)NC(=O)C(c1ccncc1)N(C(=O)CNC(=O)c1ccco1)c1ccc2c(c1)OCO2` (stereo unspecified) the value was 1.5; for `Cc1ccc(OCc2nc(C#N)c(N3CCCC3)o2)cc1`, 2.17.
For `CCNC(=O)CCc1nc(-c2ccc(C(C)(C)C)cc2)no1` the value was -0.735; for `CCOc1ccccc1C1CC(c2ccccc2)Nc2nc(N)nn21` (stereo unspecified), 5.88 (active).
